# Source: PubChem BioAssay (The Scripps Research Institute Molecular Screening Center)
# Sampled rows, rich in hits. Any-hit rate of the full collection: about 4.8%.
# hgDAF-12 ag: H. glycines DAF-12 receptor agonists, primary screen, cell-based, luminescence, HEK293, GAL4 fusion, UAS-luciferase. Nuclear hormone receptor DAF-12 (Heterodera glycines), GAL4 fusion. HEK293 GAL4-hgDAF12 UAS-luciferase reporter, agonist luminescence; normalized to butyrate control. activation, % at 6.8 µM. hit rate 1.8% among 370,000. AID 687014, 2013;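 active = activation above a cutoff set at the mean of all screened compounds plus 3 SD, cut at about 10% in these data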;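 note: 0% = DMSO wells and 100% = sodium butyrate wells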
# DAX1 inh-1: DAX1 (NR0B1) inhibitors on StAR promoter, primary screen, cell-based, luminescence, SF-1 (NR5A1), full-length DAX-1; AID 652010, 2013; inhibition, % at 6.8 µM; HEK293T StAR-luciferase reporter, SF-1/DAX-1 repression relief; hit rate 1.1% among 370,000;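 active = inhibition above the mean over all tested compounds plus 3 SD, cut at about 3.6% in these data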;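 note: 0% = DAX-1 cells with DMSO and 100% = cells lacking DAX-1 with DMSO; higher inhibition means more luminescence from relief of DAX-1 repression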
# hcDAF12 agonist: H. contortus DAF-12 nuclear receptor activators, primary screen, cell-based, luminescence, HEK293, lit1-tk-luc reporter | HEK293 hcDAF-12 lit1-tk-luc reporter; 0% DMSO, 100% Δ7-dafachronic acid | activation, % at 6.8 µM | hit rate 1.4% among 370,000 | AID 652067, 2013;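 active = activation above the mean of all tested compounds plus 3 SD, cut at about 5.5% in these data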;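 note: 100% = response to 3 µM Δ7-dafachronic acid high control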
# ssDAF-12 act: S. stercoralis DAF-12 nuclear receptor activators, primary screen, cell-based, luminescence, HEK293, GRIP1 co-expression, lit1-tk-luc | Nuclear hormone receptor DAF-12 (Strongyloides stercoralis) | HEK293 ssDAF-12/GRIP1 lit1-tk-luc reporter; % of 3 µM dafachronic acid response | activation, % at 6.8 µM | hit rate 1% among 370,000 | AID 652126, 2013;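 active = activation above the mean over all tested compounds plus 3 SD, cut at about 0.9% in these data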;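 note: 0% = DMSO-only wells and 100% = 3 µM delta7-dafachronic acid wells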
# SMARCA2 act: SMARCA2 (BRM) function activators, primary screen, cell-based, luminescence, high throughput | MG213 cells, MMTV-luciferase reporter, dexamethasone, overnight | activation, % at 9.1 µM | hit rate 1% among 370,000 | AID 652017, 2013; in the data active = activation above about 7.8%;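 note: 0% = vehicle wells and 100% = reference activator wells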
# DAX1 inh-2: DAX1 (NR0B1) inhibitors, primary screen, cell-based, HEK293, Gal4-DAX1, luciferase luminescence; Nuclear receptor subfamily 0 group B member 1 (Homo sapiens), P51843; HEK293 Gal4-DAX1 luciferase reporter; inhibition, % at 6.75 µM; hit rate 0.99% among 340,000;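 active = inhibition above the mean over all tested compounds plus 3 SD, cut at about 4.2% in these data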;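 note: 0% = DAX1-transfected cells with DMSO and 100% = empty-vector control cells with DMSO; inhibition shows as a rise in luminescence from relieved DAX1 repression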
# Target sequence (P51843 207-470 limits assumed): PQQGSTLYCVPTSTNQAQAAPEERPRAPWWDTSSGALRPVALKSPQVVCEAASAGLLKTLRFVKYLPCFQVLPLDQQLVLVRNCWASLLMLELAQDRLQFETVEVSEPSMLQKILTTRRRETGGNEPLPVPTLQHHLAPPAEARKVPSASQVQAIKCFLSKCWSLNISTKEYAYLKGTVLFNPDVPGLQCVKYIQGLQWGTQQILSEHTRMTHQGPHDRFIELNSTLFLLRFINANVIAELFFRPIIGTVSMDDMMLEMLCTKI
# Active calls of the source: *; / = no result shown.
SMILES,hgDAF-12 ag,DAX1 inh-1,hcDAF12 agonist,ssDAF-12 act,SMARCA2 act,DAX1 inh-2
N#C/C(=N\Nc1c(Cl)cccc1Cl)C(=O)NN,-1.1,-0.9,-0.6,-1.6,-0.5,-0.1
O=c1[nH]c(Cc2ccccc2)nc2scc(-c3ccccc3)c12,0.9,0.1,-1.9,-1.2,0.1,-0.1
CC(Sc1nc2ccccc2[nH]1)C(=O)O (configuration not stated),0.3,0.2,1.6,0.1,-2.5,0.3
Clc1c(-c2ccccc2)nc2ccccn12,8.1,1.9,4.4,1.6*,1.4,2.0
CCOC(=O)C(NC(C)=O)(Nc1ccc(S(=O)(=O)Nc2onc(C)c2C)cc1)C(F)(F)F (configuration not stated),1.9,-0.2,-0.6,-0.4,-0.2,-0.9
Cc1cc(Cl)ccc1NC(=S)Nc1ccccn1,6.0,0.0,0.9,0.3,1.9,4.3*
O=C(Nc1ccccc1Br)c1cc(=O)c2ccccc2o1,10.9*,1.6,1.0,0.6,7.6,4.2
O=C(Nc1ccccc1NC(=O)c1csnn1)c1csnn1,1.3,0.1,0.6,-1.1,-5.2,1.0
CNC(=O)CC1C(=O)N(Cc2ccccc2)C(=S)N1NC(=O)c1cccc(F)c1 (configuration not stated),2.5,0.2,-2.7,1.2*,-1.2,-1.2
Cc1cccc(C)c1NC(=O)C(c1ccccc1)N1CCN(C)CC1 (configuration not stated),-0.4,4.4*,2.1,-1.4,-1.5,/
O=C(CCCCCN1C(=O)c2ccccc2C1=O)Nc1ccc2c(c1)OCCO2,-0.1,-1.1,-2.2,-0.9,-1.9,-1.8
COc1ccc2oc(-c3ccc(C)c(NC(=O)c4ccc(N5CCOCC5)c([N+](=O)[O-])c4)c3)nc2c1,10.5*,2.0,3.4,0.0,6.8,0.6
CCCc1cc(C(=O)Cc2nc3ccccc3s2)c(O)cc1O,4.7,1.0,5.7*,0.9*,0.8,1.3
COc1ccccc1NS(=O)(=O)c1cccc2cccnc12,-2.0,-0.4,0.9,-1.6,1.5,5.4*
CC(C)Oc1ccc(-c2csc(N3CCC(C(N)=O)CC3)n2)cc1,10.8*,/,-2.6,-1.1,/,/
CCOc1ccc(NC(=O)Nc2ccccc2SC)cc1,11.3*,2.4,3.7,-1.1,1.6,4.5*
O=C(CSc1nnc(-c2ccncc2)o1)c1cccc([N+](=O)[O-])c1,-2.1,-1.3,0.3,-1.7,-2.2,1.6
COc1ccc(CN(C)C(c2ccccc2)c2nnnn2-c2ccccc2C)c(OC)c1C (configuration not stated),2.7,1.1,1.3,-1.1,1.0,-0.6
COc1ccc(NC(=O)c2cc(CC(C)C)on2)cc1OC,7.4,0.5,0.1,-0.2,-0.7,1.0
CN(CC(=O)Nc1ccc(Cl)cc1)S(=O)(=O)c1cccc2cccnc12,-3.5,-1.9,-2.1,-1.9,-0.6,-1.5
CC(C)c1nc(CNC(=O)c2ccc(OC3CCN(Cc4ccccn4)CC3)cc2)cs1,-0.9,-1.9,-1.7,-1.6,-2.2,0.6
Nc1nc2ccccc2n1S(=O)(=O)c1ccc(Cl)cc1,-0.8,4.2*,0.3,-0.9,1.3,/
C=CCn1c(SCC(=O)Nc2ccccc2OC)nc2c([nH]c3ccccc32)c1=O,3.9,-0.7,5.9*,0.3,3.0,0.3
CC(C)(C)c1ccc(-c2cc(C(=O)NNC(=O)Nc3ccccc3)c3ccccc3n2)cc1,11.2*,3.9*,3.9,0.6,5.1,2.7
Cc1ccc(NC(=O)N2CCCCC2)cc1NC(=O)N1CCCCC1,0.7,0.2,-1.3,-1.4,-1.8,0.4
